Measurements reported in publication PMC7819943, “Rice protein-binding microarrays: a tool to detect cis-acting elements near promoter regions in rice”.
Whole data set: some 68,000 sequences, median “fluorescence intensity (a.u.)” near 9,100, cut for the highest 2% near 16,000. The list comes from a sample in which the highest values are over-represented; it also holds similar and randomly drawn sequences.

biological target: OsWRKY34 (Oryza sativa, UniProt Q0JBA9 1-250); experiment: protein-binding microarray (RPBM); PBS, 2% BSA, 51.3 ng/ul salmon testes DNA, 50 uM zinc acetate, 200 nM TF, 25 C, 1 h; high values mean tight binding; conditions: protein: recombinant; tags: N-terminal polyhistidine and DsRed monomer fusion (pET32a); label: CyDye5-dUTP incorporated in the synthesized complementary strand; 3' TTTTT single-stranded linker to array surface; dsDNA, one strand shown
Summary of the method: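 Polyhistidine-tagged DsRed fusions of transcription factors, joined at the N-terminus, were expressed in E. coli BL21-CodonPlus and isolated on Ni–NTA. They were incubated at 200 nM for 1 h at 25 °C on a custom Agilent array, double-stranded and BSA-blocked, in PBS with 2% BSA, salmon testes DNA and 50 µM zinc acetate. The binding signal is per-feature fluorescence intensity (arbitrary units) read on an Axon 4000B scanner after washing.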

OsWRKY34, sequence (Q0JBA9 entry or part of it): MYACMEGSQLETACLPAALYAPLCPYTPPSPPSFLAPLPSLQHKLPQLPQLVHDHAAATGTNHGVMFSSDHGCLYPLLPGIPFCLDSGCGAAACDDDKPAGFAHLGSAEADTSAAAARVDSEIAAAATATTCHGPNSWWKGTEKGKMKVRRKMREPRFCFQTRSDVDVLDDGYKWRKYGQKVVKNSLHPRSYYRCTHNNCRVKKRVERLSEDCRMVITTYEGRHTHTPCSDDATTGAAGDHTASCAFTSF

Row | Sequence | binding signal
1 | GGTCCATCACTCCAAGGTCAGTGCTTTTTTATTTACTCTACGGAGTCACCTAGTGCAG | 14600 fluorescence intensity (a.u.)
2 | TTTCATTTCACTCGCTGGCATTTCATCTCCTTGACCTATCCGGAGTCACCTAGTGCAG | 9400 fluorescence intensity (a.u.)
3 | TCGTTATACCTGGTTTTTTTGGTTGAGGGATGTTATTCGACGGAGTCACCTAGTGCAG | 12500 fluorescence intensity (a.u.)
4 | TGGGTTTTATTTTCCCATTCTTTCGAGCTATTTTGACGGACGGAGTCACCTAGTGCAG | 8220 fluorescence intensity (a.u.)
5 | ATACTCGAGATGGGCGCTTGGTACTTGCATGTTTCCATTCCGGAGTCACCTAGTGCAG | 8680 fluorescence intensity (a.u.)
6 | ATTGTCCATGATGTTCTTCCTTTTCTTTTTCGTTGTCAAACGGAGTCACCTAGTGCAG | 10300 fluorescence intensity (a.u.)
7 | ATGTGGGTGTGGCATTGTTGGTGTCGGCTGCGCCGCAGCCCGGAGTCACCTAGTGCAG | 9630 fluorescence intensity (a.u.)
8 | CCTTTTTGTTGGTCTCTGTTCTTGGGTTGGGTTTTCAGTCCGGAGTCACCTAGTGCAG | 20800 fluorescence intensity (a.u.)
9 | CGCTGTTCAGACGTTGACTCTCGTTGTTTTTATAGTTTTTCGGAGTCACCTAGTGCAG | 14600 fluorescence intensity (a.u.)
10 | TCTGTCCCTCAATCCCGCGACGCCGCCGCCGTTCTGCTCCCGGAGTCACCTAGTGCAG | 10000 fluorescence intensity (a.u.)
11 | GTTCCAGCTTCATGCATGCACACACACAGTAGCTCGTGCTCGGAGTCACCTAGTGCAG | 29300 fluorescence intensity (a.u.)
12 | GGGGATCAGGAGGGATGGGGATTGGGGAGACGAGTGGATGCGGAGTCACCTAGTGCAG | 8330 fluorescence intensity (a.u.)
13 | AAACAAACACAGAGCTTCTCTCCTCTGTTCTCCTTCTCTGCGGAGTCACCTAGTGCAG | 8090 fluorescence intensity (a.u.)
14 | AATCTAACATGGATTTGCGCACACACTTGTCGTAACGTACCGGAGTCACCTAGTGCAG | 9480 fluorescence intensity (a.u.)
15 | AGTTAAAACCGCTACTCCACTCCTCCCATTGCATAATTTTCGGAGTCACCTAGTGCAG | 9400 fluorescence intensity (a.u.)
16 | TTGTGTATTGGTGCTGTCGGTGCATGGGTGGTGGTTTTTTCGGAGTCACCTAGTGCAG | 20700 fluorescence intensity (a.u.)
17 | CTCCGGTGGGTCGGGTCTGGGCGGGGTGCGCGTGGGGATGCGGAGTCACCTAGTGCAG | 18200 fluorescence intensity (a.u.)
18 | GAGTGGTGGAGGGTTGTGATTGGATGAGTAGTGGAGGTAGCGGAGTCACCTAGTGCAG | 8760 fluorescence intensity (a.u.)
19 | CCGTATTTTAATGTATATGACACCGTTGACTTTTTGACCACGGAGTCACCTAGTGCAG | 40800 fluorescence intensity (a.u.)
20 | TCGGTTGGTTGGGAATTTCCATGACTATTTTCACCTATAACGGAGTCACCTAGTGCAG | 8650 fluorescence intensity (a.u.)
21 | TATTTTTAAAAAAGTCAACGGCGTCTTGTGGGATGGAGGGCGGAGTCACCTAGTGCAG | 21300 fluorescence intensity (a.u.)

Row | Sequence | binding signal
22 | CTCTACTTCTAATATTCCTTATTTTTTTAATTCCGAATTTCGGAGTCACCTAGTGCAG | 8800 fluorescence intensity (a.u.)
23 | CCTCCTTGTTGCGGTCGTCTTTCGCTCTATCTTCCTTGTCCGGAGTCACCTAGTGCAG | 11100 fluorescence intensity (a.u.)
24 | AGAAAGCCCATTTTGCCCTTTGTGCTTCAGAACATCGAGCCGGAGTCACCTAGTGCAG | 8020 fluorescence intensity (a.u.)
25 | TTTTTCACGGGGATGGGTCGGGGATTGTTGACTGATAAAGCGGAGTCACCTAGTGCAG | 21700 fluorescence intensity (a.u.)
26 | TACACTAACCCTACCATCCCGTACACCACCGAAACCCTAACGGAGTCACCTAGTGCAG | 8330 fluorescence intensity (a.u.)
27 | GCTGTTGACTTTTTCTCACGTGATTGACCTTTCGTCTTATCGGAGTCACCTAGTGCAG | 28400 fluorescence intensity (a.u.)
28 | CAACAACATCATCATCGCTCACATCCGCATCTCCACACAACGGAGTCACCTAGTGCAG | 13500 fluorescence intensity (a.u.)
29 | CGGGCGGGTCAAGGTCTCCTCCTCTCTCGTCGGCGACCTCCGGAGTCACCTAGTGCAG | 10900 fluorescence intensity (a.u.)
30 | ACTGGTCGAACCTTGGCGGGGAGGGGCCGGCCGGCCTCATCGGAGTCACCTAGTGCAG | 8640 fluorescence intensity (a.u.)
31 | GAGACACCGACGCGTCACACCACCACGTCCGTTTCCGTACCGGAGTCACCTAGTGCAG | 8300 fluorescence intensity (a.u.)
32 | CGCCCCTTGATTCGCCTCGTTTTTTCTTTTCCCTTTTTTTCGGAGTCACCTAGTGCAG | 9920 fluorescence intensity (a.u.)
33 | TCATTTGATTTATTGTTAAATATATTTTTATGTATACATACGGAGTCACCTAGTGCAG | 8550 fluorescence intensity (a.u.)
34 | TAGCTATTGCTCGCTGGCCTACCATTAATTAGTATACTGTCGGAGTCACCTAGTGCAG | 8800 fluorescence intensity (a.u.)
35 | GACCGACTACTCCTACAAACATTACTCAAGTCATTGCAAACGGAGTCACCTAGTGCAG | 8200 fluorescence intensity (a.u.)
36 | GTGGGTGGTTGGTGGTGGTGGTGGTGGTGGTGATCTTTGGCGGAGTCACCTAGTGCAG | 23900 fluorescence intensity (a.u.)
37 | CGTCCTTATTGTGGTTTTCCACGTGTTTGTCTCTGTGTTTCGGAGTCACCTAGTGCAG | 13300 fluorescence intensity (a.u.)
38 | GTCGCCATCTTCCCATCCCCGCGCCGCCGTCCACCATGAGCGGAGTCACCTAGTGCAG | 17200 fluorescence intensity (a.u.)
39 | CACACATAAACTTTTAACTTTTTTATCACATCGTTTTAATCGGAGTCACCTAGTGCAG | 8490 fluorescence intensity (a.u.)
40 | ATTTGTTTGTTTTTTTAATAAATGATGTTGTTGACTTTTACGGAGTCACCTAGTGCAG | 9030 fluorescence intensity (a.u.)
41 | ATGTAAGTCATTCTAGCATTTTTTACATTCATATTGATGTCGGAGTCACCTAGTGCAG | 9380 fluorescence intensity (a.u.)
42 | ATCTGTACAGTTTGTGACTAATTTGCAAGACGAATCTTTTCGGAGTCACCTAGTGCAG | 11500 fluorescence intensity (a.u.)
